# Measurements: PubChem BioAssay AID1159580 (chemical genetic matrix, 2015)
# In all, about 5,500 compounds went through this assay and about 2,000 (36%) were called active. Not shown: some 18% with an inconclusive outcome. Some of the results follow. A number with no mark means an inactive call. No stated cut-off is given here; in the data, active means normalized growth mostly below about 0.91 (no sharp cut-off); inconclusive means no clear call, values can overlap the other calls; inactive means mostly above about 0.92.
# Experiment: chemical genetic growth profiling, strain panel (AID 1159580);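 further: tested at 20 µM; growth read once vehicle control cultures reached saturation at 30 °C; 1 = growth at the plate median or of vehicle wells; lower values mean less growth of the strain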
# Details: S. cerevisiae deletion strains, growth OD
# [1] = locus YHR030C, strain SLT2, hits give low values
# [2] = locus YHR079C, strain IRE1, hits give low values
# [3] = locus YJL095W, strain BCK1, hits give low values
# [4] = locus YJR066W, strain TOR1, hits give low values
# [5] = locus YLR113W, strain HOG1, hits give low values
# [6] = locus YNL183C, strain NPR1, hits give low values
# [7] = locus YOR231W, strain MKK1, hits give low values
# [8] = locus YPL256C, strain CLN2, hits give low values
smiles,measurement,setting,value
Cc1c[nH]c2ccccc12,normalized growth,[1],0.992
same,normalized growth,[2],0.979
same,normalized growth,[3],0.999
same,normalized growth,[4],0.94
same,normalized growth,[5],0.945
same,normalized growth,[6],0.927
same,normalized growth,[7],1
same,normalized growth,[8],1.02
Cc1ccccc1/C=C/c1c[nH]c2ccccc12,normalized growth,"locus YAR019C, strain CDC15, hits give low values",0.937
same,normalized growth,"locus YBL105C, strain PKC1, hits give low values",0.961
same,normalized growth,"locus YBR135W, strain CKS1, hits give low values",0.946
same,normalized growth,"locus YBR136W, strain MEC1, hits give low values",0.954
same,normalized growth,"locus YBR160W, strain CDC28, hits give low values",0.951
same,normalized growth,"locus YDL017W, strain CDC7, hits give low values",0.955
same,normalized growth,"locus YDL028C, strain MPS1, hits give low values",0.963
same,normalized growth,"locus YDL101C, strain DUN1, hits give low values",0.953
same,normalized growth,"locus YDL108W, strain KIN28, hits give low values",0.949
same,normalized growth,"locus YDL132W, strain cdc53, hits give low values",0.942
same,normalized growth,"locus YDL214C, strain PRR2, hits give low values",0.902
same,normalized growth,"locus YDR052C, strain DBF4, hits give low values",0.95
same,normalized growth,"locus YDR054C, strain cdc34, hits give low values",0.985
same,normalized growth,"locus YDR226W, strain ADK1, hits give low values",0.949
same,normalized growth,"locus YDR477W, strain SNF1, hits give low values",0.924
same,normalized growth,"locus YER123W, strain YCK3, hits give low values",0.855
same,normalized growth,"locus YER133W, strain GLC7, hits give low values",0.906
same,normalized growth,"locus YFL009W, strain cdc4, hits give low values",0.945
same,normalized growth,"locus YFL029C, strain CAK1, hits give low values",0.92
same,normalized growth,"locus YFR003C, strain YPI1, hits give low values",0.958
same,normalized growth,"locus YFR019W, strain FAB1, hits give low values",0.924
same,normalized growth,"locus YFR028C, strain CDC14, hits give low values",0.955
same,normalized growth,"locus YGR040W, strain KSS1, hits give low values",0.916
same,normalized growth,"locus YGR052W, strain FMP48, hits give low values",0.965
same,normalized growth,"locus YGR092W, strain DBF2, hits give low values",0.858
same,normalized growth,[1],0.921
same,normalized growth,[2],0.948
same,normalized growth,"locus YHR082C, strain KSP1, hits give low values",0.937
same,normalized growth,"locus YHR205W, strain SCH9, hits give low values",0.88
same,normalized growth,"locus YIL147C, strain SLN1, hits give low values",0.956
same,normalized growth,[3],0.946
same,normalized growth,"locus YJL128C, strain PBS2, hits give low values",0.906
same,normalized growth,"locus YJL157C, strain FAR1, hits give low values",0.895
same,normalized growth,"locus YJR016C, strain ILV3, hits give low values",0.952
same,normalized growth,"locus YJR066W, strain TOR1 (second series), hits give low values",0.882
same,normalized growth,[4],0.955
same,normalized growth,"locus YKL048C, strain ELM1, hits give low values",0.948
same,normalized growth,"locus YKL067W, strain YNK1, hits give low values",0.91
same,normalized growth,"locus YKL101W, strain HSL1, hits give low values",0.94
same,normalized growth,"locus YKL193C, strain SDS22, hits give low values",0.948
same,normalized growth,"locus YKL203C, strain TOR2, hits give low values",0.989
same,normalized growth,[5],0.784 (active)
same,normalized growth,"locus YLR133W, strain CKI1, hits give low values",0.931
same,normalized growth,"locus YLR403W, strain SFP1, hits give low values",0.893
same,normalized growth,"locus YML070W, strain DAK1, hits give low values",0.891
same,normalized growth,"locus YMR001C, strain CDC5, hits give low values",0.937
same,normalized growth,"locus YMR205C, strain PFK2 (second series), hits give low values",0.934
same,normalized growth,"locus YMR277W, strain FCP1, hits give low values",0.959
same,normalized growth,"locus YNL006W, strain LST8, hits give low values",0.955
same,normalized growth,"locus YNL020C, strain ARK1, hits give low values",0.912
same,normalized growth,"locus YNL161W, strain CBK1, hits give low values",0.953
same,normalized growth,[6],0.94
same,normalized growth,"locus YNL207W, strain RIO2, hits give low values",0.948
same,normalized growth,"locus YNL222W, strain SSU72, hits give low values",0.946
same,normalized growth,"locus YNL307C, strain MCK1 (second series), hits give low values",0.941
same,normalized growth,"locus YOL078W, strain AVO1, hits give low values",0.946
same,normalized growth,"locus YOL136C, strain PFK27, hits give low values",0.887
same,normalized growth,"locus YOR061W, strain CKA2, hits give low values",0.895
same,normalized growth,"locus YOR119C, strain RIO1, hits give low values",0.943
same,normalized growth,[7],0.923
same,normalized growth,"locus YOR329C, strain SCD5, hits give low values",0.961
same,normalized growth,"locus YPL031C, strain PHO85, hits give low values",0.914
same,normalized growth,"locus YPL153C, strain RAD53, hits give low values",0.931
same,normalized growth,"locus YPL204W, strain HRR25, hits give low values",0.941
same,normalized growth,"locus YPL209C, strain IPL1, hits give low values",0.95
same,normalized growth,[8],0.91
same,normalized growth,"locus YPR025C, strain CCL1, hits give low values",0.955
same,normalized growth,"locus YPR106W, strain ISR1, hits give low values",0.964
same,normalized growth,"locus YPR111W, strain DBF20, hits give low values",0.952
same,normalized growth,"strain NNK1, hits give low values",0.961
same,normalized growth,"strain TSCII, hits give low values",0.947
Cc1ccccc1/C=C/C1=NCCN1,normalized growth,"locus YAL013W, strain DEP1, hits give low values",0.997
same,normalized growth,"locus YAL040C, strain CLN3, hits give low values",1.09
same,normalized growth,"locus YCL061C, strain MRC1 (second series), hits give low values",1.01
same,normalized growth,"locus YDR150W, strain NUM1, hits give low values",1.02
same,normalized growth,"locus YDR363W, strain ESC2, hits give low values",0.999
same,normalized growth,"locus YER002W, strain NOP16, hits give low values",1.01
same,normalized growth,"locus YGR078C, strain PAC10, hits give low values",0.982
same,normalized growth,"locus YJR075W, strain HOC1, hits give low values",0.997
same,normalized growth,"locus YMR263W, strain SAP30, hits give low values",0.995
same,normalized growth,"locus YMR307W, strain GAS1, hits give low values",0.978
same,normalized growth,"locus YNL175C, strain NOP13, hits give low values",1
same,normalized growth,"locus YNL197C, strain WHI3, hits give low values",0.993
same,normalized growth,"locus YNL224C, strain SQS1, hits give low values",0.991
same,normalized growth,"locus YOR083W, strain WHI5 (second series), hits give low values",0.991
